Laboratory results reported in PubChem BioAssay (NCI).
The panel holds about 79,000 compounds, 15% with a hit somewhere; the sample as a whole holds those more often. Rule as the data show it: active = growth inhibition above about 70%; inactive = the rest.

Experiments:
[1] = NCI Yeast Anticancer Drug Screen. Data for the rad50 strain (AID 155);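 also: 0% = growth of vehicle-only cultures of the same strain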; settings: S. cerevisiae rad50 strain growth inhibition; at 50.0 µM; stronger effect = higher value
How it was run: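 DNA repair mutant yeast, compound exposure, growth read-out; inhibition is taken relative to vehicle.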

[2] = NCI Yeast Anticancer Drug Screen. Data for the mec2-1 strain (AID 157); settings: S. cerevisiae mec2-1 strain, at 50.0 µM, stronger effect = higher value
How it was run: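 mec2-1 yeast strain, carrying an alteration in DNA damage repair or cell cycle control, was exposed to compounds; growth inhibition was measured relative to vehicle-treated controls.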

[3] = NCI Yeast Anticancer Drug Screen. Data for the sgs1 mgt1 strain (AID 161);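 also: 0% = growth of cultures given vehicle only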; settings: S. cerevisiae sgs1 mgt1 strain, at 50.0 µM, stronger effect = higher value
How it was run: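 Compounds are added to genetically altered yeast, and growth is compared with cultures given vehicle alone to give percent inhibition.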

[4] = NCI Yeast Anticancer Drug Screen. Data for the cln2 rad14 strain (AID 165);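 also: 0% = growth equal to vehicle treated cultures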; settings: S. cerevisiae cln2 rad14 strain, at 50.0 µM, stronger effect = higher value
How it was run: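 Yeast carrying cln2 and rad14 alterations (cell cycle control and DNA damage repair) were exposed to compounds. Growth inhibition was measured against vehicle-treated controls.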

[5] = NCI Yeast Anticancer Drug Screen. Data for the bub3 strain (AID 167); settings: S. cerevisiae bub3 mutant strain, at 50.0 µM, stronger effect = higher value
How it was run: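 In this screen, a yeast mutant lacking normal mitotic checkpoint function is challenged with compound. Relative growth versus vehicle gives the inhibition value.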

[6] = NCI Yeast Anticancer Drug Screen. Data for the mlh1 rad18 strain (AID 175); settings: S. cerevisiae mlh1 rad18 strain growth inhibition; at 50.0 µM; stronger effect = higher value
How it was run: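 Growth inhibition of the yeast strain was measured after compound exposure and expressed relative to vehicle-treated controls. The strain carries defined defects in DNA damage repair.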

Measured: growth inhibition

Fc1ccc(N=C2c3ccccc3-c3ccccc32)cc1
inactive: [1] 6.35% | [2] -1.9% | [3] -0.25% | [4] 5.3% | [5] 1.65% | [6] 1.15%

Cn1c(=O)c2c(ncn2CCN2CCNCC2)n(C)c1=O
inactive: [1] 13.8% | [2] -12.8% | [3] 0.2% | [4] -37.5% | [5] 25.4% | [6] 3.9%

COc1ccc(C(c2ccc(N(Cc3ccccc3)Cc3ccccc3)cc2NC(C)=O)c2ccc(N(Cc3ccccc3)Cc3ccccc3)cc2NC(C)=O)cc1OC
inactive: [1] 5.75% | [2] -5.25% | [3] -19.9% | [4] -8.55% | [5] -6.1% | [6] 26.7%

O=S1c2ccccc2Sc2ccccc21
inactive: [1] 2.65% | [2] -8.4% | [3] -5.05% | [4] 1.6% | [5] -2% | [6] -2.25%

CN(CCN(C)C(=O)CCn1cc(F)c(=O)[nH]c1=O)C(=O)CCn1cc(F)c(=O)[nH]c1=O
inactive: [1] 26.1% | [2] 18.2% | [3] 50.4% | [4] 18.1% | [5] 3.05% | [6] 29.9%

C=CNC(=S)n1nc(-c2ccccc2NC(=O)C(F)(F)F)c(=O)n(C(=S)NC=C)c1=S
inactive: [1] 31.4% | [2] 38.5% | [3] 30.4% | [4] -0.55% | [5] -9.1% | [6] 24.9%

CCOC(=O)C1=C(C(=O)c2ccccc2)C(c2ccc(Cl)cc2Cl)C(C(=O)c2ccccc2)=C(C(=O)OCC)N1
inactive: [1] -11.3% | [2] -8.2% | [3] -16.6% | [4] -3.45% | [5] -9% | [6] -1.5%

O=C1CC(c2ccccc2)S(=O)c2ccccc2N1 (stereo not drawn)
inactive: [1] -7.5% | [2] 5.25% | [3] -9.9% | [4] 26.8% | [5] 11.6% | [6] -1.25%

CN(CCCn1ccnc1[N+](=O)[O-])CCCn1ccnc1[N+](=O)[O-]
inactive: [1] -28.1% | [2] -12.6% | [3] -0.35% | [4] 3.85% | [5] -5.05% | [6] 11.6%

CCOC(=O)Nc1nc2ccccc2n1CN1CCCCC1
inactive: [1] 18.5% | [2] 11.1% | [3] 23.4% | [4] 16.4% | [5] 0.2% | [6] 27.2%

COP(=O)(O)OP(=O)(O)OC
inactive: [1] 1.2% | [2] -29.5% | [3] 25.2% | [4] 6.35% | [5] 13.8% | [6] 16.8%

O=C1CSC(c2ccco2)N1CCN1C(=O)CSC1c1ccco1 (stereo not drawn)
inactive: [1] -19% | [2] -5% | [3] -12.7% | [4] -39.4% | [5] -8.6% | [6] -15.7%

OC1C(O)C2OC(c3ccccc3)OC2C2OC(c3ccccc3)OC12 (stereo not drawn)
inactive: [1] 7.1% | [2] -4.85% | [3] 0.95% | [4] 0.1% | [5] -15.4% | [6] -2.35%

NC(=O)NC(NC(=O)NC(NC(N)=O)c1ccco1)c1ccco1 (stereo not drawn)
inactive: [1] 11.3% | [2] 15.4% | [3] 10.7% | [4] 6.1% | [5] 2.05% | [6] 15.3%

COC(=O)NCCCCl
inactive: [1] 5.25% | [2] -10.7% | [3] 3.5% | [4] -14.2% | [5] -0.3% | [6] 3.15%

CSc1ncc(CO)c(Nc2ccccc2Cl)n1
inactive: [1] 2.8% | [2] 14.4% | [3] -19.4% | [4] -14% | [5] 12.3% | [6] 1.55%

Cc1cnc(C)c(C(O)c2ccccc2)n1 (stereo not drawn)
inactive: [1] -5.9% | [2] -10.3% | [3] -3.7% | [4] -17.9% | [5] -9.3% | [6] -3.65%

CCOc1ncc(C(=O)c2ccc(C)cc2)c(OCC)n1
inactive: [1] -8.55% | [2] -20.4% | [3] -6.2% | [4] -58.9% | [5] 3.6% | [6] -20.4%

C=C(Cl)C(=O)O
inactive: [1] -11.3% | [2] -20.2% | [3] 18.9% | [4] -0.55% | [5] -25.4% | [6] -7.55%

CN(C)CCCNCc1c[nH]c(=O)[nH]c1=O
inactive: [1] -4.75% | [2] 6.55% | [3] -9.9% | [4] -7.4% | [5] -4.85% | [6] -25.9%

COc1ccc(CCCCl)c(C2=NCCc3ccccc32)c1
inactive: [1] 25.2% | [2] 12.7% | [3] -17.3% | [4] 12.2% | [5] -0.55% | [6] 1.95%

CC(C)C(NC(=O)c1cnc2ccccc2n1)C(=O)O (stereo not drawn)
inactive: [1] -8.15% | [2] -5.5% | [3] 0.4% | [4] -51.7% | [5] 6.35% | [6] 7.75%

Cc1cccc(C(C)(C)C)c1NC(=O)CC1C(=O)Nc2ccccc2S1(=O)=O (stereo not drawn)
inactive: [1] 4.85% | [2] 1.8% | [3] -4.4% | [4] 8.95% | [5] 9.5% | [6] 23.9%

NC(=O)N=Nc1ccc(Br)cc1
inactive: [1] 9.8% | [2] 7.05% | [3] -7.85% | [4] -11.7% | [5] -3.55% | [6] 18.3%

CCO/C([O-])=C(\C=N\S(=O)(=O)c1ccc(C)cc1)[n+]1ccc(C)cc1
inactive: [1] 13.8% | [2] 14.7% | [3] 12.2% | [4] -17.1% | [5] -4.2% | [6] 6.45%

COc1ccc(COCC[C@H](C)OC2OC(CO)C(O)C(O)C2O)cc1 (stereo partly drawn)
inactive: [1] 13.9% | [2] -8.75% | [3] -12.9% | [4] -6.2% | [5] 5.25% | [6] -71%

O=C(CCNC(=O)OCc1ccccc1)NC(Cc1ccccc1)C(=O)OCc1ccccc1 (stereo not drawn)
inactive: [1] -0.9% | [2] -14.2% | [3] 4.55% | [4] -15.3% | [5] 2.4% | [6] 7.65%

CCCC(=O)OC(C)CC(C)C (stereo not drawn)
inactive: [1] 6% | [2] -13.7% | [3] -12.2% | [4] -10.8% | [5] 2.2% | [6] 1.95%

Cc1cc(OC(=O)c2ccccc2)c(C)c(C)c1OC(=O)c1ccccc1
inactive: [1] 6.15% | [2] -7.95% | [3] 15.2% | [4] 9.2% | [5] 8.4% | [6] 21.1%

CCCOC(=O)COc1ccccc1
inactive: [1] 10.1% | [2] 5.7% | [3] -4.3% | [4] -45% | [5] -11.4% | [6] 2.4%

CC[N+]1(C)CC2CCC1C2 (stereo not drawn)
inactive: [1] 4.55% | [2] 17.1% | [3] 14.5% | [4] -39.9% | [5] 5.85% | [6] -11.8%

O=C(Cc1ccccc1C(=O)O)c1ccccc1
inactive: [1] -16.6% | [2] -18.6% | [3] -23.6% | [4] -24.4% | [5] -25.1% | [6] -13.3%

N#CC1(C(N)=O)OC1c1ccccc1Cl (stereo not drawn)
inactive: [1] -3.1% | [2] -18.1% | [3] 1.3% | [4] -37.3% | [5] -7.1% | [6] -16.9%

CCCC(=O)Nc1ccc(OC)cc1
inactive: [1] 16.8% | [2] 11.2% | [3] 9.55% | [4] -43.2% | [5] -1.85% | [6] 1.9%

C[N+]1(C)CCCC(O)(C(=O)c2ccccc2)C1 (stereo not drawn)
inactive: [1] -5.2% | [2] -10.3% | [3] -14.3% | [4] 6.6% | [5] -2.4% | [6] 17.1%

CCCCCCCC(=O)OCC(=O)c1ccc(-c2ccccc2)cc1
inactive: [1] -24.8% | [2] -1.6% | [3] 2.85% | [4] -28.6% | [5] 11.5% | [6] 3.1%

CC1=Nc2ccc(C)cc2N=C(C)C1
inactive: [1] 11.4% | [2] 4.1% | [3] 7.2% | [4] -29.4% | [5] 22.4% | [6] -1.6%

CC(C)(CCC(C)(C)c1ccccc1)c1ccccc1
inactive: [1] -2.7% | [2] -35.7% | [3] -9.2% | [4] -9.75% | [5] -17.9% | [6] -8.25%
